Data as given in ChEMBL document CHEMBL3988442, “University of Dundee, Small-Polar-MMV Screening Library” (2021).
The whole screen tested about 48,000 compounds, of which about 13,000 (27%) showed an effect of 50% or more. Some of the results follow.

System: Wolbachia pipientis
Test: Anti-Wolbachia Cell-Based Screen
Assay type: functional
Design: scale not given: in the data most compounds retested in dose-response had high values
Details: 5 µM

Compound | Percent Effect [%]
OC1(CNCCc2nc(Cc3ccccc3)no2)CNCCOC1 (stereo unspecified) | 14.79
CC(C)n1[nH]c(=O)c2c1NC(=O)CC2C1CCCCC1 (stereo unspecified) | 0.5792
Cc1cc(C)cc(C2(C(=O)N3CCCC(n4cncn4)C3)CC2)c1 (stereo unspecified) | 4.808
Cc1ccc(CN(C)C(=O)CN2CCCC2c2cnn(C)c2)cc1 (stereo unspecified) | -7.848
Cc1ccnc(N2Cc3cnn(Cc4ccc(F)cc4)c3C2)n1 | -9.844
COc1ccc(F)c(CN2CCCC3(CCN(C(=O)CSC)C3)C2)c1 (stereo unspecified) | -11.54
Cc1nccn1-c1cc(CNC(=O)c2ccccn2)ccn1 | -23.44
O=C(NCC1(O)CCC1)c1cccc(-n2cccn2)c1 | 119.5
c1ccc2oc(CCCN3CCCCC3Cn3cncn3)nc2c1 (stereo unspecified) | 92.19
COc1ccccc1-n1nc(C(C)C)nc1Cc1nnc(N)s1 | 123.2
Cc1cnn(CC2CN(Cc3csc(C(C)C)n3)CCO2)c1 (stereo unspecified) | 144.1
O=c1cc(-c2ccncc2)nc(-c2ccc(CN3CC[C@@H](O)C3)cc2)[nH]1 | 1.525
COCCC1COC2(CCN(C(=O)C3CCCCC3)CC2)C1 (stereo unspecified) | -0.113
CCOC1CCC2(CCN(C(=O)c3csnn3)CC2)c2ccccc21 (stereo unspecified) | 117.6
CCn1nc(C)c(CCNC(=O)C2CCCN(C(=O)N(C)C)C2)c1C (stereo unspecified) | -3.526
Cc1cc(CN2CCC(CNC(=O)c3nccc4ccccc34)C2)[nH]n1 (stereo unspecified) | 5.129
O=C(O)c1cc(S(=O)(=O)Nc2cnn(C3CCOCC3)c2)ccc1F | 126.6
CN(CC(=O)N1CCCC1Cn1cccn1)c1cnccn1 (stereo unspecified) | -3.712
Cc1ccccc1CC(=O)N(C)C1CCN(c2ccccn2)CC1 | -4.877
CCN1CCN(c2ccc(C(=O)NCc3cc(C)no3)cc2F)CC1 | -18.85
CN1CCCN(C(=O)c2cnc(Cc3c(Cl)cccc3Cl)nc2O)CC1 | 6.628
CS(=O)(=O)NC1CCN(C(=O)c2ccc3ccccc3c2)C1 (stereo unspecified) | -0.4422
c1cc(C2CCN(c3cnccn3)CC2)ccn1 | 108.9
Cc1ccc(NC2CCN(C(=O)CCC3CCCO3)CC2)nn1 (stereo unspecified) | -9.533
CCS(=O)(=O)N1CCC(c2nnc(CN3CCCCC3)n2C)CC1 | -11.51
O=c1cc(N2CCc3ccccc3C2)cnn1CCC1CCOC1 (stereo unspecified) | 5.025

Compound | Percent Effect [%]
CCc1nc(NS(=O)(=O)c2ccc(C)cc2Cl)no1 | -7.333
CC(=O)N1CC[C@@H]2CN(Cc3cccc(Cl)c3)S(=O)(=O)[C@@H]2CC1 | -7.404
FC(F)c1nnc2ccc(N3CCC4(CCCCC4)C3)nn12 | -13.07
CN(C)C(=O)CCC(=O)N1CCC2(CC1)COC2 | -20.99
CCN1C(=O)C(c2ccccc2)CC12CCN(CCO)CC2.O=C(O)C(F)(F)F (stereo unspecified) | -6.556
O=C(NCCCNC(=O)C1CCC1)NCCn1cccc1 | -4.539
O=C(COc1ccc(Cl)cc1)Nc1cnc(N2CCOCC2)nc1 | -3.73
O=C1N(CCc2ccccc2)CCCC1(O)CNCc1ccc(F)cc1 (stereo unspecified) | 10.95
CN(Cc1cccnc1)CC1CC12CCCC2 (stereo unspecified) | 103.1
CNC(=O)[C@@H]1C[C@@H](N)CN1C(=O)CCSCc1ccccc1 | -2.753
Cc1cccc(-c2nc(C)nn2CC(=O)N(C)C2CC2)c1 | -1.032
O=C1c2cccnc2OC(CN2CCOCC2)CN1Cc1cccs1 (stereo unspecified) | 106
O=C1N(c2ccc(F)cc2)Cc2n[nH]c(=O)n21 | 2.178
COCCO[C@H]1CCN(c2cc(OC)ncn2)[C@H]1Cc1cccnc1.O=C(O)C(F)(F)F | -7.888
COc1ccccc1NC(=O)NCC(O)(c1ccccc1)C1CC1 (stereo unspecified) | 10.27
Cc1nc2cc(C(=O)N3C[C@@H](NS(C)(=O)=O)[C@H](C(C)C)C3)ccc2[nH]1 | -4.009
CCCS(=O)(=O)N1CCC2(CCCN(Cc3cccc(F)c3F)C2=O)C1 (stereo unspecified) | -35.96
CN(C)C(C(=O)N1CCC(CCO)CC1)c1ccccc1F (stereo unspecified) | -9.373
O=C(CN1CCN(c2nccs2)CC1)Nc1cccnc1 | 105.2
CN(C)C(=O)CN1CCC(c2cccc(Cc3ccc(F)cc3)n2)CC1 | 83.25
Cc1nc(-c2ccc(Cl)s2)sc1C(=O)O | 9.091
Cc1ccsc1CN(CCCN(C)C)Cc1ccccn1 | 97.01
COCc1nc(C(=O)N2CCCC(n3ccnc3C)C2)cs1 (stereo unspecified) | 95.68
Cc1nc(N)ncc1C(=O)N1CCCC1(C)C(=O)N(C)C (stereo unspecified) | 88.37
Cn1ccnc1CN1CCN(c2ncnc3ccsc23)CC1 | 8.989
